Assay outcomes: PubChem, National Center for Advancing Translational Sciences (NCATS)
FMDV antiviral = foot and mouth disease virus antiviral activity | Potency, µM (top dose mostly 57.9 µM), without a hit: at the highest dose activity change, negative = inhibition, usual class: inhibitors | 410,000 compounds, 1.2% hits | FMDV antiviral cell-based qHTS | AID 1159524; calls by dose curve; tested in HEK293T cells; further: read-out not given here; potency means the concentration at half of the fitted maximal effect; nearly all actives have a fitted effect of over 45% in size
VACV mCherry inh = inhibitors of vaccinia virus infection (mCherry reporter signal) | Vaccinia virus mCherry reporter infection, fluorescence | Potency, µM (doses to about 36.5 µM), inactives show top-dose activity change, negative = inhibition, usual class: inhibitors | 310,000 compounds, 0.63% hits | AID 720579; calls by dose curve; tested in A549 cells; further: potency means the concentration at half of the fitted maximal effect; nearly all actives have a fitted effect of over 35% in size
HCMV inh = inhibitors of human cytomegalovirus; activity change, negative = inhibition, % at 57.5 µM; AID 1259415; 410,000 compounds, 4.5% hits; HFF cells, HCMV-luciferase reporter, 72 h; active compounds read low; in the data active means activity change below about -60%; inconclusive means no clear call, values can overlap the other calls; inactive means above about -39%
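Steps: HFFs plated, 16 h 37C; compounds added; HCMV-luciferase added to MOI 1 PFU/cell; 72 h 37C; OneGlo reagent, 5 min room temperature; luminescence read, normalized to controls.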
HCV inh = blocks hepatitis C virus | Huh7.5.1 HCVcc-Cre infection, luciferase reporter, 44 h | Potency, µM (highest dose often 41.8 µM), inactives show at the top dose activity change, negative = inhibition, most hits filed as inhibitors | 340,000 compounds, 3.4% hits | AID 651820; active means well fitted inhibition curve with a large enough effect; inconclusive means small, poorly fitted or top-dose-only effect, or another doubt; inactive means no such curve, though single readings can be large or run the other way; further: potency means the concentration at half of the fitted maximal effect
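Luciferase read-out (15 sec integration) after a 15 min room-temperature substrate step quantifies HCVcc-Cre infection. Cells, 1,000 per well, had compound added 4 h post-plating, then virus at ~0.5 moi, and were cultured 44 h.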
Vaccinia Venus = vaccinia inhibition (Venus reporter). Vaccinia virus Venus reporter expression, fluorescence. Potency, µM (doses to about 36.5 µM), inactives show at the top dose activity change, negative = inhibition, usual class: inhibitors. 330,000 compounds, 0.46% hits. AID 720580; calls by dose curve; tested in A549 cells; further: potency means the concentration at half of the fitted maximal effect; nearly all actives have a fitted effect of over 30% in size
* marks the source's active call; other numbers are inactive results; i = inactive; ? = inconclusive; . = no result shown; + = active, no number. Compounds with a hit are over-represented: about 7.3% of the library has one in this group of screens. On the % scale 0 is the no-effect control and ±100 the full control effect.

SMILES | FMDV antiviral | VACV mCherry inh | HCMV inh | HCV inh | Vaccinia Venus
COc1ccc(C(=O)NCC2Cc3cccc(-c4ccc(S(C)(=O)=O)cc4)c3O2)c(OC)n1 (stereo unspecified) | -15% | -8% | . | . | -1%
Cc1nn2c(=O)cc(COC(=O)c3cccc(NC(=O)CCc4ccccc4)c3)nc2s1 | 3% | i | 56 | . | -15%
Cc1ccc(OCCOc2cccc(C=C3C(=O)NC(=O)NC3=O)c2)c(C)c1 | 14µM* | -12% | 153 | 15% | -9%
O=C(CCCOc1ccccc1)Nc1ccc(Cl)cn1 | 28% | ? | -65* | ? | -28%
O=C(Nc1ccc(N2CCOCC2)c(Cl)c1)c1cc2ccccc2o1 | -29% | . | . | ? | ?
c1ccc(Nc2ncnc3sc4c(c23)CCC4)cc1 | . | -21% | -11 | ? | -15%
COc1ccc(-c2cc(C(C)=O)c(C)n2CCC(=O)Nc2cc(Cl)ccc2C)cc1 | -9% | -11% | 0 | . | -6%
c1ccc(CNc2c(-c3cccc(SC4CCCCC4)c3)nc3ccccn23)cc1 | 22µM* | -18% | -35 | -18% | ?
COc1ccc(Br)cc1CNC(=O)CN1C(=O)c2cccnc2Oc2ccc(C)cc21 | -5% | i | + | . | ?
N=c1n(CCO)c2ccccc2n1CCOc1ccc(F)cc1 | -24% | -17% | -5 | . | -4%
CCC(=O)N1CCN(c2ccnc3cc(Cl)ccc23)CC1 | -8% | -4% | ? | 17% | -24%
Cc1cc(C)c2nc(SCC(=O)Nc3ccccc3N3CCOCC3)c(C#N)cc2c1 | -9% | -15% | -17 | ? | -9%
CCOc1ccc(Nc2ccnc3cc(Cl)ccc23)cc1 | -16% | . | -62* | -28% | .
CC1=C(/C=C/C(C)=C/C=C/C(C)=C/C(=O)Nc2ccc(O)cc2)C(C)(C)CCC1 | ? | ? | -77* | 6.3µM* | ?
CC(=O)N1c2ccc(S(=O)(=O)N3CCCCCC3)cc2CC1C(=O)NCc1ccccc1 (stereo unspecified) | 6% | -12% | -1 | . | -4%
Oc1ccc(Cl)cc1-c1cc(-c2ccccc2Cl)[nH]n1 | 38% | . | 118 | 13µM* | .
Cc1ccc(C(NC(=O)C2CCCCC2)c2c(O)ccc3ccccc23)cc1 (stereo unspecified) | -21% | -37% | -66* | ? | ?
Cc1ccc(C(=O)N2c3nc(-c4ccco4)nn3C3(CCCCC3)[C@@H]3CCCC[C@@H]32)cc1 | -28% | -9% | -38 | . | -13%
Cc1ccc2c(c1)c1c3n2CCN(C(=O)CCl)C3CCC1 (stereo unspecified) | ? | ? | -19 | 22µM* | -14%
Cc1cc2cc3c(cc2nc1SCC(=O)N1c2ccccc2CC1C)OCO3 (stereo unspecified) | 0% | . | -39 | 4µM* | -13%
C=CCNC(=O)c1ccc(OC2CCN(S(=O)(=O)N(C)C)CC2)cc1 | 0% | 3% | -17 | -1% | -6%
CCc1ccc(C(=O)NNc2cc(Cl)ccc2Cl)cc1 | -25% | . | -68* | ? | .
N/C(Cc1ccc([N+](=O)[O-])cc1)=N\OC(=O)COc1ccccc1Cl | 20% | -12% | -102* | 2% | 4%
Cc1cccc(N2CCN(c3ccc4cc(S(=O)(=O)N5CCC(C)CC5)ccc4n3)CC2)c1C | -22% | -10% | 21 | . | -2%
O=C(CC1CC1)N1CC(=O)N2[C@H](CO)[C@@H](c3ccc(Br)cc3)[C@@H]2C1 | . | . | 5 | . | .
SMILES | FMDV antiviral | VACV mCherry inh | HCMV inh | HCV inh | Vaccinia Venus
Cc1noc2ncnc(Oc3cc(Cl)ccc3Cl)c12 | -18% | i | -39 | 13µM* | -5%
COC1=C[C@@H]2C3=C([C@@H]2C1=O)[C@@H](NC(C)=O)CCc1cc(OC)c(OC)c(OC)c13 | 0% | -17% | 10 | -23% | -10%
N=c1nc(N)nc2n1NC(c1ccc(F)cc1)=CS2 | 28% | ? | -88* | ? | ?
CC(=O)NC(c1ccco1)c1cc(Cl)c2ccc(Cl)nc2c1O (stereo unspecified) | 0% | . | -29 | . | .
O=C(Nc1ccc2[nH]c3c(c2c1)CCCC3)c1ccco1 | 7% | . | -24 | 13µM* | -28%
O=C(CN(c1ccccc1Cl)S(=O)(=O)c1ccccc1)N/N=C/c1ccccc1C(=O)O | 7% | -6% | -63* | 17% | -15%
COc1ccccc1CN1CCC2(CC1)CCN(C(=O)c1csnn1)CC2 | -1% | . | . | . | .
O=C(COC(=O)c1ccc(Cl)c(S(=O)(=O)NCc2ccccc2)c1)NC1CC1 | 13% | -10% | -34 | 0% | -5%
CN(c1ccccc1)S(=O)(=O)c1cccc(NC(=O)CN2C(=O)NC3(CCCC3)C2=O)c1 | -12% | -10% | -1 | 2.8µM* | -26%
Cc1ccc(S(=O)(=O)NCCC(=O)N2CCN(C/C=C/c3ccccc3)CC2)cc1 | -26% | . | 15 | ? | .
O=S(=O)(c1cccc2cccnc12)N1CCc2ccccc21 | 7% | . | -63* | -6% | -25%
CCN1CCN(C(=O)c2ccc3c(c2)N(Cc2ccc(Cl)cc2)C(=O)c2ccccc2S3(=O)=O)CC1 | -14% | -14% | -61* | . | -11%
COC(=O)Cc1ccc(NC(=O)c2ccc(NC(=O)c3ccco3)cc2)cc1 | -14% | -21% | -83* | ? | -4%
CC(Sc1nnc2ccccn12)C(=O)Nc1ncc(Cl)cc1Cl (stereo unspecified) | 33% | -23% | 70 | -7% | -15%
COc1ccc(C(=O)CSc2nncn2C)cc1 | 20% | . | 45 | 15% | -22%
CCn1cc([N+](=O)[O-])c(C(=O)Nc2ccc(Cn3nc(C)cc3C)cc2)n1 | -2% | . | -17 | -39% | .
CC(C)(CN1CCNCC1)NS(=O)(=O)c1ccc(Cl)cc1 | ? | . | -32 | 4µM* | .
CC(C)c1ccc(C(=O)N2CCCCC2c2cc(C(=O)NCc3cccnc3)no2)cc1 (stereo unspecified) | 3% | -12% | -9 | . | -1%
Cc1ccc2nc(NC(=O)CSc3nccn3Cc3ccc(Cl)cc3)sc2c1 | 17% | -9% | -11 | . | -19%
O=C(NCC(c1cccnc1)N1CCN(Cc2ccccc2)CC1)C(=O)Nc1ccc(Cl)cc1 (stereo unspecified) | ? | -11% | ? | . | -20%
CCCCCCCCn1sccc1=O | 28µM* | -12% | -2 | ? | -15%
O=[N+]([O-])c1cc(C(F)(F)F)ccc1N1CCN(S(=O)(=O)c2ccc3c(c2)CCCC3)CC1 | ? | i | -96* | ? | -12%
Cc1cccc(-n2ncc(C(=O)NCc3ccco3)c2C2CCN(C(=O)OC(C)(C)C)CC2)c1 | -7% | -15% | 0 | . | -7%
COc1ccccc1NC(=O)COc1cc(Br)c(CNCCCN2CCOCC2)cc1OC | -6% | . | -37 | 11µM* | .
CCCN1C(=O)CC[C@@H](S(=O)(=O)c2ccccc2)[C@@H]1c1ccc(OC)cc1 | . | . | -11 | . | .
CCC(C)NCCOc1ccc(C(C)(C)c2ccccc2)cc1 (stereo unspecified) | ? | -18% | ? | 10µM* | -19%
O=C(Nc1ccc2oc(-c3ccncc3)nc2c1)c1ccc(F)cc1 | -26% | -12% | ? | 22µM* | -7%
